# The full list was thinned out, with the strongest signals kept by preference.
# B1: rEtpA (Escherichia coli) (protein)
# chain: MNRIYKLKFDKRRNELVVVSEITTGVGNAKATGSVEGEKSPRRGVRAMALSLLSGMMIMAHPAMSANLPTGGQIVAGSGSIQTPSGNQMNIHQNSQNMVANWNSFDIGKGNTVQFDQPSSSAVALNRVVGGGESQIMGNLKANGQVFLVNPNGVLFGEGASVSTSGFVASTRDIKNDDFMNRRYTFSGGQKAGAAIVNQGELTTNAGGYIVLAADRVSNSGTIRTPGGKTVLAASERITLQLDNGGLMSVQVTGDVVNALVENRGLVSARDGQVYLTALGRGMLMNTVLNVSGVVEASGMHRQDGNIVLDGGDSGVVHLSGTLQADNASGQGGKVVVQGKNILLDKGSNITATGGQGGGEVYVGGGWQGKDSNIRNADKVVMQGGARIDVSATQQGNGGTAVLWSDSYTNFHGQISAKGGETGGNGGRVETSSHGNLQAFGTVSASAKKGKAGNWLLDSADITIVNGSNVSKTETTQSPPHTQFAPTAAGSAVSNTSINNRLNNGTSVTILTHRTRTGTAQGGNITVNAAINKSNGSDVNLTLQAGGNITVNNSITSTEGKLNVNLSGARTSNGSITISNNANITTNGGDITVGTTNTSNRVNISINNTTLNASNGNIQLTGTGTDSGILFAGNNRLTASNIALTGNSTSGNAINLTGTATLNATNNITLTGSSTSGNAINLKGNNTLTASNITLTGESTSGNAINLTDTTGTTTLNATNNITMQGTRVQIKHSNITAGNFALNATVAGSEISNTTLTATNNINLAAKTNSASSGVYLKDARITSTNGSITANGTATANGKATHLDGNVTLNASNGRIKLTGNGHGSASGILFAGNNRLTASNIALTGNSTSGNAINLTGTATLNATNDITLTGSSTSGNAINLTGTATLNATNNITLTGSSTSGNAINLKGNNTLTASNITLTGESTSGNAINLTDTTGTTTLNATNNITMQGTRVQIKHSNITAGNFALNATVAGSEISNTTLTATNNINLAAKTNSASSGVYLKDARITSTNGSITANGTATANGKATHLDGNVTLNASNGRIKLTGNGHGSASGILFAGNNRLTASNIALTGNSTSGNAINLTGTATLNATNDITLTGSSTSGNAINLTGTATLNATNNITLTGSSTSGNAINLKGNNTLTASNITLTGESTSGNAINLTDTTGTTTLNATNNITMQGTRVQIKHSNITAGNFALNATVAGSEISNTTLTATNNINLAAKTNSASSGVYLKDARITSTNGSITANGTATANGKATHLDGNVTLNASNGRIKLTGNGHGSASGILFAGNNRLTASNIALTGNSTSGNAINLTGTATLNATNDITLTGSSTSGNAINLTGTATLNATNNITLTGSSTSGNAINLKGNNTLTASNITLTGESTSGNAINLTDTTGTTTLNATNNITMQGTRVQIKHSNITAGNFALNATVAGSEISNTTLTATNNINLAAKTNSASSGVYLKDARITSTNGSITTNGTATANGKATHLDGNVTLNASNGRIKLTGNGHGSASGILFAGNNRLTASNIALTGNSTSGNAINLTGTATLNATNDITLTGSSTSGNAINLTGTATLNATNNITLTGSSTSGNAINLKGNNTLTASNITLTGESTSGNAINLTDTTGTTTLNATNNITMQGTRVQIKHSNITAGNFALNATVAGSEISNTTLTATNNINLAAKTNSASSGVYLKDARITSTNGSITANGTAPANDNATYLDGNVTLNASNGSIKLTGNGNGSTSGILFAGNNTLTASNITLTGNSEVYWQKLGPEQKLISEEDLNSAVDHHHHHH
# Legend:
# Experiment in all cases: glycan array binding signal (z-score within array); higher = stronger binding
# Conditions in all cases: glycan notation: IUPAC condensed, linker removed
# [1] = molecular target: Fuc(a1-2)Gal(b1-3)GlcNAc(b1-3)[Gal(b1-4)GlcNAc(b1-6)]Gal(b1-4)Glc
# Summary of the method: (§1)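 Columns mapping to the same glycan were averaged after glycan names were converted to IUPAC-condensed notation. The data come from 3228 arrays in the Consortium for Functional Glycomics database, limited to those with an available protein sequence. Binding is reported as a within-array Z-score averaged across arrays of one protein sequence and across linkers.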
# [2] = molecular target: Fuc(a1-2)Gal(b1-4)[Fuc(a1-3)]GlcNAc(b1-2)[Fuc(a1-2)Gal(b1-4)[Fuc(a1-3)]GlcNAc(b1-4)]Man(a1-3)[Fuc(a1-2)Gal(b1-4)[Fuc(a1-3)]GlcNAc(b1-2)Man(a1-6)]Man(b1-4)GlcNAc(b1-4)GlcNAc
# Summary of the method: as §1
# [3] = molecular target: Fuc(a1-2)[Gal(a1-3)]Gal(b1-3)GalNAc
# Summary of the method: as §1
# [4] = molecular target: Fuc(a1-2)[Gal(a1-3)]Gal(b1-3)GalNAc(b1-3)Gal(a1-4)Gal(b1-4)Glc
# Summary of the method: as §1
# [5] = molecular target: Fuc(a1-2)[GalNAc(a1-3)]Gal(b1-3)GlcNAc(b1-2)Man(a1-3)[Fuc(a1-2)[GalNAc(a1-3)]Gal(b1-3)GlcNAc(b1-2)Man(a1-6)]Man(b1-4)GlcNAc(b1-4)GlcNAc
# Summary of the method: as §1
# [6] = molecular target: Fuc(a1-2)[GalNAc(a1-3)]Gal(b1-4)GlcNAc(b1-2)Man(a1-3)[Fuc(a1-2)[GalNAc(a1-3)]Gal(b1-4)GlcNAc(b1-2)Man(a1-6)]Man(b1-4)GlcNAc(b1-4)GlcNAc
# Summary of the method: as §1
# [7] = molecular target: Fuc(a1-3)[Gal(b1-4)]GlcNAc(b1-3)GalNAc
# Summary of the method: as §1
# [8] = molecular target: Fuc(a1-3)[Gal(b1-4)]GlcNAc(b1-6)GalNAc
# Summary of the method: as §1
# [9] = molecular target: Fuc(a1-3)[Gal3S(b1-4)]GlcNAc
# Summary of the method: as §1
# Fuc(a1-4)GlcNAc = molecular target: Fuc(a1-4)GlcNAc
# Summary of the method: as §1
# Gal(a1-2)Gal = molecular target: Gal(a1-2)Gal
# Summary of the method: as §1
# Gal(a1-3)Gal = molecular target: Gal(a1-3)Gal
# Summary of the method: as §1
# Gal(a1-3)Gal(b1-3)GlcNAc = molecular target: Gal(a1-3)Gal(b1-3)GlcNAc
# Summary of the method: as §1
# [10] = molecular target: Gal(a1-3)Gal(b1-3)GlcNAc(b1-2)Man(a1-3)[Gal(a1-3)Gal(b1-3)GlcNAc(b1-2)Man(a1-6)]Man(b1-4)GlcNAc(b1-4)GlcNAc
# Summary of the method: as §1
# Gal(a1-3)Gal(b1-4)Glc = molecular target: Gal(a1-3)Gal(b1-4)Glc
# Summary of the method: as §1
# [11] = molecular target: Gal(b1-3)GalNAc(b1-4)Gal(b1-4)Glc
# Summary of the method: as §1
# [12] = molecular target: Gal(b1-3)GlcNAc(b1-3)Gal(b1-4)GlcNAc
# Summary of the method: as §1
# [13] = molecular target: Gal(b1-4)GlcNAc(b1-2)Man(a1-3)[GlcNAc(b1-2)Man(a1-6)]Man(b1-4)GlcNAc(b1-4)GlcNAc
# Summary of the method: as §1
# [14] = molecular target: Gal(b1-4)GlcNAc(b1-2)Man(a1-3)[GlcNAc(b1-4)][Gal(b1-4)GlcNAc(b1-2)Man(a1-6)]Man(b1-4)GlcNAc(b1-4)GlcNAc
# Summary of the method: as §1
# [15] = molecular target: Gal(b1-4)GlcNAc(b1-2)Man(a1-6)Man(b1-4)GlcNAc(b1-4)GlcNAc
# Summary of the method: as §1
# [16] = molecular target: Gal(b1-4)GlcNAc(b1-2)Man(a1-6)[Man(a1-3)]Man(b1-4)GlcNAc(b1-4)GlcNAc
# Summary of the method: as §1
# [17] = molecular target: Gal(b1-4)GlcNAc(b1-2)[Gal(b1-4)GlcNAc(b1-6)]Man(a1-6)[GlcNAc(b1-4)][Gal(b1-4)GlcNAc(b1-2)Man(a1-3)]Man(b1-4)GlcNAc(b1-4)GlcNAc
# Summary of the method: as §1
# [18] = molecular target: Gal(b1-4)GlcNAc(b1-3)Gal(b1-4)GlcNAc(b1-2)[Gal(b1-4)GlcNAc(b1-3)Gal(b1-4)GlcNAc(b1-6)]Man(a1-6)[Gal(b1-4)GlcNAc(b1-3)Gal(b1-4)GlcNAc(b1-2)Man(a1-3)]Man(b1-4)GlcNAc(b1-4)GlcNAc
# Summary of the method: as §1
# [19] = molecular target: Gal(b1-4)GlcNAc(b1-3)Gal(b1-4)GlcNAc(b1-2)[Gal(b1-4)GlcNAc(b1-3)Gal(b1-4)GlcNAc(b1-6)]Man(a1-6)[Gal(b1-4)GlcNAc(b1-3)Gal(b1-4)GlcNAc(b1-2)Man(a1-3)]Man(b1-4)GlcNAc(b1-4)[Fuc(a1-6)]GlcNAc
# Summary of the method: as §1
# [20] = molecular target: Gal(b1-4)GlcNAc(b1-3)Gal(b1-4)GlcNAc(b1-3)Gal(b1-4)GlcNAc(b1-3)Gal(b1-4)GlcNAc(b1-3)Gal(b1-4)GlcNAc(b1-2)[Gal(b1-4)GlcNAc(b1-3)Gal(b1-4)GlcNAc(b1-3)Gal(b1-4)GlcNAc(b1-3)Gal(b1-4)GlcNAc(b1-3)Gal(b1-4)GlcNAc(b1-6)]Man(a1-6)[Gal(b1-4)GlcNAc(b1-3)Gal(b1-4)GlcNAc(b1-3)Gal(b1-4)GlcNAc(b1-3)Gal(b1-4)GlcNAc(b1-3)Gal(b1-4)GlcNAc(b1-2)Man(a1-3)]Man(b1-4)GlcNAc(b1-4)[Fuc(a1-6)]GlcNAc
# Summary of the method: as §1
# [21] = molecular target: Gal3S(b1-4)[Fuc(a1-3)]GlcNAc
# Summary of the method: as §1
binder,measurement,setting,value
B1,glycan array binding signal (z-score),[1],-0.058
same,glycan array binding signal (z-score),[2],-0.225
same,glycan array binding signal (z-score),[3],0.413
same,glycan array binding signal (z-score),[4],-0.241
same,glycan array binding signal (z-score),[5],-0.328
same,glycan array binding signal (z-score),[6],-0.09
same,glycan array binding signal (z-score),[7],-0.358
same,glycan array binding signal (z-score),[8],-0.192
same,glycan array binding signal (z-score),[9],-0.102
same,glycan array binding signal (z-score),Fuc(a1-4)GlcNAc,2.8
same,glycan array binding signal (z-score),Gal(a1-2)Gal,0.054
same,glycan array binding signal (z-score),Gal(a1-3)Gal,2.11
same,glycan array binding signal (z-score),Gal(a1-3)Gal(b1-3)GlcNAc,1.87
same,glycan array binding signal (z-score),[10],0.182
same,glycan array binding signal (z-score),Gal(a1-3)Gal(b1-4)Glc,-0.179
same,glycan array binding signal (z-score),[11],-0.272
same,glycan array binding signal (z-score),[12],-0.457
same,glycan array binding signal (z-score),[13],-0.408
same,glycan array binding signal (z-score),[14],-0.274
same,glycan array binding signal (z-score),[15],-0.376
same,glycan array binding signal (z-score),[16],0.021
same,glycan array binding signal (z-score),[17],-0.309
same,glycan array binding signal (z-score),[18],-0.106
same,glycan array binding signal (z-score),[19],-0.356
same,glycan array binding signal (z-score),[20],-0.351
same,glycan array binding signal (z-score),[21],-0.202
